# CYP2C19 inhib: blockers of cytochrome P450 2C19 activity – biochemical, luminescence, ADME assay, primary screen; P33261; CYP2C19 Supersomes, luciferin-H EGE luminescence, 30 min; inhibition, % at 5 µM; hit rate 21% among 96,000;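 active = CYP2C19 inhibition above a set limit at 5 µM in the primary screen, cut at about 50% in these data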
# CYP2C9 act: human CYP2C9 activators, primary screen, biochemical, luminescence | Cytochrome P450 2C9 (Homo sapiens), P11712 | recombinant CYP2C9, luciferin-H conversion; stronger effect = higher value; factor 1 = untreated enzyme, 0 = blocked | activation factor at 5 µM | hit rate 1.4% among 96,000 | AID 1024, 2008;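 active = activation factor of 2 or more for CYP2C9 at a 5 µM dose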
# Target sequence (P11712 whole entry, looked up): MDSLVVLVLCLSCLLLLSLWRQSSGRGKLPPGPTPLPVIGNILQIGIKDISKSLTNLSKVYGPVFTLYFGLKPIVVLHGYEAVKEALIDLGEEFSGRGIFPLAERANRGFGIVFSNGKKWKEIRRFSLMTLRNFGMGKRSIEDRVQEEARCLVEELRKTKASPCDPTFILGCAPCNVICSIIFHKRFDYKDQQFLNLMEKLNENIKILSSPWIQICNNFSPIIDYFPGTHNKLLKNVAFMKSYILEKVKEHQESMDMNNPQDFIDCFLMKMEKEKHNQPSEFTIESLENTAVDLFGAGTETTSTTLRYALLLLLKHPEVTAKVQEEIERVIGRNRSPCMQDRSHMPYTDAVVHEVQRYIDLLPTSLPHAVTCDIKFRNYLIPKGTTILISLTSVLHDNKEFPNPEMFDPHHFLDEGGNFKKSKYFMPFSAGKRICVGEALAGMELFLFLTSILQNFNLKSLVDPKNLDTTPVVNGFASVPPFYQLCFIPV
# CYP2C19 activ: human CYP2C19 activators, primary screen, biochemical, luminescence | Cytochrome P450 2C19 (Homo sapiens), P33261 | recombinant CYP2C19, luciferin-H EGE luminescence; stronger effect = higher value; 0 = fully inhibited enzyme, 1 = untreated enzyme | activation factor at 5 µM | 96,000 tested, under 10 active;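 active = activation factor of at least 2 at 5 µM in the primary screen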
# CYP2C9 inhib: blockers of cytochrome P450 2C9 activity – biochemical, luminescence, ADME assay, primary screen | P11712 | CYP2C9 Supersomes, luciferin-H conversion | inhibition, % at 5 µM | hit rate 20% among 96,000 | AID 777, 2007;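 active = blocking of liver enzyme CYP2C9 beyond about 50% at 5 µM, limit read from the data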
# Cav3 T inh: Cav3.2 calcium influx blockers – cell-based, Fluo-4 calcium fluorescence, FDSS, MLSMR library, primary screen | Cav3.2-expressing cells; stronger effect = lower value | B-score at 10 µM | Voltage-dependent T-type calcium channel subunit alpha-1H (Homo sapiens), O95180 | hit rate 4% among 100,000 | AID 449739, 2010;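 active = single-dose well whose peak fluorescence ratio is a statistical outlier from its plate by either plate-standardised score or position-corrected B-score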
# Numbers stand for hits; n = inactive; x = no result shown. Shown are actives, neighbours in structure and some others; about 27% of the full set was active somewhere.
SMILES,CYP2C19 inhib,CYP2C9 act,CYP2C19 activ,CYP2C9 inhib,Cav3 T inh
CCOC(=O)N1CCN(C(=O)CCCn2nc(C)c3sc4ccccc4c3c2=O)CC1,n,2.4,n,n,n
COc1ccc(S(=O)(=O)N(C)CC(=O)Nc2c(F)cccc2F)cc1,80,n,n,n,n
CC1(C)Cc2c(c(=S)nc(-c3ccccc3)n2CCO)CO1,n,n,n,n,n
COC(C[C@@H]1O[C@H]1C(=O)COCc1ccccc1)OC,x,x,x,x,n
CC(C)(C)n1nc2c(c1NC(=O)Cc1cccs1)CSC2,n,n,n,76,n
CCCC(=O)NC(=S)Nc1cccc(Cl)c1N1CCCCC1,69.2,n,n,93.1,-4.98
Cc1ccc(-n2c(Cc3cccn3C)nnc2SCC(=O)Nc2nnc(C)s2)cc1,n,n,n,n,n
CC(C#N)Sc1nc2ccccc2c(=O)n1-c1ccccc1 (centres undefined),n,n,n,n,n
O=C(CSc1nnc(-c2ccc(OC(F)F)cc2)o1)NCc1cccs1,64,n,n,n,n
COC(=O)c1ccc(NC2=CC(=O)CC(C)(C)C2)cc1,n,n,n,51,n
O=C(CSc1nc2ccccc2[nH]1)Nc1ccc(F)c(F)c1,56,n,n,66,-4.4
CCCCNC(=O)CC(C(=O)N1CCc2ccccc21)n1ccnc1 (centres undefined),73.5,n,n,n,n
Cc1cnn(-c2ccc3nnc(-c4ccc(Cl)cc4)n3n2)c1,n,n,n,n,n
Cc1onc(-c2ccccc2Cl)c1-c1nc(-c2ccccn2)no1,n,n,n,97.2,x
O=C(Nc1ccncc1)Nc1ccc(F)cc1F,97,n,n,83,n
Cc1ccc(CN2CCN(C(=O)C3CCC3)CC2)cc1,x,x,x,x,n
Cc1cc(C)nc(NC(=O)c2cccc(Cl)c2)n1,n,n,n,n,n
Cc1ccc2cc3c(NC(=O)c4ccco4)nn(CC(C)C)c3nc2c1,n,n,n,n,n
CCOC(=O)c1c(C)c(C(=O)Nc2ccccc2)c(C)n1CC,n,n,n,n,x
COc1ccccc1-c1cc(C(=O)NCc2ccco2)no1,n,n,n,n,n
O=C(COc1ccccc1)N(CCc1ccccc1)c1nc(-c2ccc(F)cc2)cs1,n,n,n,80.6,x
O/N=C1\CCCc2oc3c(c21)CCCC3,n,n,n,n,n
CCN(CC(=O)Nc1cccc(C(C)=O)c1)S(=O)(=O)c1ccc(OC)cc1,n,n,n,n,n
COc1ccc2nc(NC(=O)c3ccc4ncsc4c3)sc2c1,n,n,n,54,x
OCCN1CCN(CC(O)COc2ccc3ccccc3c2)CC1 (centres undefined),n,n,n,n,n
SMILES,CYP2C19 inhib,CYP2C9 act,CYP2C19 activ,CYP2C9 inhib,Cav3 T inh
Cc1ccc(C)c(N2CCN(C(=O)Cn3c(=O)[nH]c4ccsc4c3=O)CC2)c1,n,n,n,53,n
CN1CCc2nc3sc(C(=O)C45CC6CC(CC(C6)C4)C5)c(N)c3cc2C1,n,n,n,n,x
O=C(CC1Sc2ncnn2C1=O)Nc1ccc(Br)cc1 (centres undefined),75.5,n,n,n,n
O=C(CSc1nc2ccccc2o1)N1CCCC1,n,n,n,n,n
Cc1cc(=O)oc2ccc(OCC(=O)N3CCC(C)CC3)cc12,54.7,n,n,n,x
O=C(c1ccc2c(c1)OCO2)N1CCC2(CC1)Oc1ccc(F)cc1C(=O)C21CC(c2ccccc2)=NO1 (centres undefined),x,x,x,x,n
COc1ccc(OC)c(C2CC(=O)N3CN(c4cccc(Cl)c4)CSC3=C2C#N)c1 (centres undefined),70,n,n,90,n
CCCCCCc1nc2c(=O)[nH]c3ccccc3c2o1,n,n,n,n,n
O=C(Cn1c(=O)oc2cc(S(=O)(=O)N3CCCC3)ccc21)NC1CCCc2ccccc21 (centres undefined),n,n,n,58,x
CC1Cc2ccccc2N1C(=O)CSc1nc(N)cc(=O)[nH]1 (centres undefined),n,n,n,n,n
Cc1ccc(C)c(N2CCN(CCCNC(=O)Cn3cc4c(n3)CCC(C)C4)CC2)c1 (centres undefined),n,n,n,n,x
COc1ccccc1C(=O)N1CCCC1(C#N)c1ccccc1 (centres undefined),n,n,n,90,n
COc1ccc(CCNC(=O)CSc2nnc(Cc3csc(N)n3)n2C)cc1OC,n,n,n,51,n
S=C(c1ccc(-c2ccc(Cl)c(Cl)c2)o1)N1CCOCC1,87.5,n,n,88.8,n
COc1ccc(-c2noc(-c3ccccc3F)n2)cc1,n,n,n,59,x
COc1ccc(N(C)S(=O)(=O)c2ccc3c(c2)CCC(=O)N3)cc1,n,n,n,n,n
O=C(NC1CCC(NC(=O)C2CCCO2)CC1)C1CCCO1 (centres undefined),n,n,n,n,n
COc1ccc(Oc2nc(C)cc(C)c2C#N)cc1,n,n,n,n,n
COc1cccc(-c2csc3nnc(SCC(=O)c4ccc(NC(C)=O)cc4)n23)c1,n,n,n,n,n
CCn1c(=O)cc(OCC(=O)Nc2cccc(C)n2)c2ccccc21,n,n,n,n,n
Cc1ccc(C)n1-c1ccc(-c2nnc3n2CCCCC3)s1,n,n,n,64,n
O=C(CSc1nc2ccccc2c(=O)n1NC(=O)Cc1ccccc1)NCc1ccccc1,n,n,n,93,n
CCCCNC(=O)Nc1ccc(Br)cn1,82,n,n,52,n
CNC(=O)/C=C1\NC(C)(C)Cc2c1ccc1ccccc21,67,n,n,n,n
c1csc(C(c2nnnn2C2CCCC2)N2CCOCC2)c1 (centres undefined),n,n,n,n,n
SMILES,CYP2C19 inhib,CYP2C9 act,CYP2C19 activ,CYP2C9 inhib,Cav3 T inh
COc1ccc(OCCSc2nnc(CC(=O)Nc3cccc(Cl)c3Cl)n2C)cc1,n,n,n,n,-4.04
COc1ccccc1OCCC(=O)OCCN1C(=O)c2ccccc2C1=O,56.1,n,n,n,n
Cc1cc(C)n2nnnc2c1C#N,n,n,n,n,n
C[C@@]12CCC=C[C@H]1[C@H](c1ccc(F)c(/C=C/c3ccccc3)c1)N(Cc1ccccc1)C2=O,x,x,x,x,n
COc1ccc(-n2cnnc2SCc2ncc(-c3ccccc3)o2)cc1,66,n,n,n,n
CCOC(=O)c1cnn(-c2ccccc2)c1-c1ccccc1,n,n,n,n,n
COCCn1nnnc1C(C(C)C)N(Cc1ccccc1)Cc1cc2cc(OC)ccc2[nH]c1=O (centres undefined),76.6,n,n,83.7,-3.97
CCN(CC)C(=O)C1CCCN(Cc2ccc(F)c(F)c2)C1 (centres undefined),55,n,n,n,n
CCSc1nnc(NC(=O)CSc2nnc(Cc3cccn3C)n2-c2ccc(F)cc2)s1,n,n,n,n,x
CCOC(=O)N1CCN(C(=O)c2cccc(-n3c(=S)[nH]c4cc(Cl)ccc4c3=O)c2)CC1,n,n,n,n,n
